According to PubChem BioAssay AID624170 (National Center for Advancing Translational Sciences (NCATS), 2012):
The campaign covered roughly 410,000 compounds. About 850 (0.21%) were called active. A call without a number means that no potency is given here. Another 2% or so got no clear call; they are omitted. The call rests on the fitted dose curve; in most records, active means well fitted inhibition curve with a large enough effect; inconclusive means small, poorly fitted or top-dose-only effect, or another doubt; inactive means no such curve, though single readings can be large or run the other way. Many of the other results were omitted from the sample, so actives are more common in it than they were.
Potency means the concentration at half of the fitted maximal effect.

What follows are compounds tested against Glutaminase kidney isoform, mitochondrial (Homo sapiens) (UniProt O94925) (assay: qHTS for Inhibitors of Glutaminase (GLS)). Conditions: GLS enzymatic activity, qHTS titration; series mostly up to 45.5 µM.
Sequence of Glutaminase kidney isoform, mitochondrial (Homo sapiens) (O94925 whole entry, looked up, canonical isoform): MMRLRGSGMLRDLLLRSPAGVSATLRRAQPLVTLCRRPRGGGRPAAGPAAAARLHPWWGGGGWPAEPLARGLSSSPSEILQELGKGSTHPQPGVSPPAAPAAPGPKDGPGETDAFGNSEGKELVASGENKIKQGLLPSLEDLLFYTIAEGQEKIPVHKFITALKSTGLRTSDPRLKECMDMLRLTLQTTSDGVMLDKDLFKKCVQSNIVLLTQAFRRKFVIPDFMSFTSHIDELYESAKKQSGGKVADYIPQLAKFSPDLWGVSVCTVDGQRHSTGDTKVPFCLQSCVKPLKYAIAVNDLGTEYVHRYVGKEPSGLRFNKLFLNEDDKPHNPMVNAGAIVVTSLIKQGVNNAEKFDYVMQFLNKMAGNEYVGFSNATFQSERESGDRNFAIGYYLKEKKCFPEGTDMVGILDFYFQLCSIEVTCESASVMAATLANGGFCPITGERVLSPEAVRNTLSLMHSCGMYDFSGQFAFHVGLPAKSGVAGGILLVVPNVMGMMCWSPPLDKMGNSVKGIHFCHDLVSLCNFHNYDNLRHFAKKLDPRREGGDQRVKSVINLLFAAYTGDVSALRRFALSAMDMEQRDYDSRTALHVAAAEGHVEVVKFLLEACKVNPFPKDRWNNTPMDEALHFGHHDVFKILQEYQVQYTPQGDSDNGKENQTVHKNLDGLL
Summary of the method: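 Read-out is an Amplex red fluorescence increase coupled through glutamate oxidase and HRP, measured before and after 30 min room-temperature incubation. hKGA is in 45 mM KH2PO4 (pH 8.2) with 0.02% Tween-20; glutamine added as 1mM solution.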
In the case of `C[N+](C)(CCOc1ccccc1)Cc1cccs1` (tested in a mixture with another compound), the Potency is reported as “inactive”.
In the case of `CCCCCCCCCCCCCCCCO`, the Potency is reported as “inactive”.
For `Cc1c(Cl)cccc1NC(=O)C1CCCN(C(=O)c2cnn(-c3ccccc3)c2-n2cccc2)C1` (stereo not drawn), the Potency was “inactive”.
For `C=C1C(=CC=C2CCC[C@]3(C)[C@@H]([C@H](C)C=C[C@H](C)C(C)C)CC[C@@H]23)C[C@@H](O)C[C@@H]1O`, the Potency was “inactive”.
With `Cc1ccc(Cl)cc1N1CCN(C(=O)CN2C(=O)COc3ccc(S(=O)(=O)N4CCOCC4)cc32)CC1` the Potency was “inactive”.
For `CCOC(=O)C1Nc2ccc(C(F)(F)F)cc2C2C=CCC12` (stereo not drawn), the Potency was “inactive”.
With `CC(=O)OC[C@H]1O[C@@H](O[C@H]2[C@H](O)[C@@H](OC(=O)c3ccccc3C(=O)O)[C@H](O)O[C@@H]2COC(C)=O)[C@H](O)[C@@H](OC(=O)c2ccccc2C(=O)O)[C@@H]1O` the Potency was “inactive”.
In the case of `C=Cc1ccc(C(=O)N2CCCC(CCC(=O)N3CCN(c4ccccn4)CC3)C2)cc1` (stereo not drawn), the Potency is reported as 17.8 µM (active).
For `CCC1CCCCN1C(=O)CSc1nc2c(c(=O)n(C)c(=O)n2C)n1C` (stereo not drawn), the Potency was “inactive”.
`CCCCCCCCCc1ccc(OCCOCCOCCOCCOCCOCCOCCOCCOCCO)cc1` was tested, and the Potency was “inactive”.
For `CCOc1ccc(N(CC)C(=O)c2cc3c(=O)oc4ccccc4c3s2)cc1`, the Potency was “inactive”.
For `CCOc1cc2[nH]c(=S)n(Cc3ccc(C(=O)N4CCN(C)CC4)cc3)c(=O)c2cc1OCC`, the Potency was “inactive”.
`O=C(Nc1ccccc1)c1nnsc1S(=O)(=O)c1ccc(Cl)cc1` was tested, and the Potency was 14.1 µM (active).
In the case of `Cc1ccnc(-n2sc3ccccc3c2=O)n1`, the Potency is reported as 10 µM (active).
With `COc1ccnc(C[S@@](=O)[C@@H]2Nc3ccc(OC(F)F)cc3N2)c1OC` the Potency was “inactive”.
With `Cc1cccc(CCNC(=O)c2ccc3c(c2)nc2n3CCC(C)C2)c1` (stereo not drawn) the Potency was “inactive”.
In the case of `CC(C)c1ccc(S(=O)(=O)Nc2ccc(O)c(Sc3nc4ccccc4s3)c2)cc1`, the Potency is reported as “inactive”.
With `COc1ccc2c(C)c(CCC(=O)NCc3ccc(OC)c(OC)c3)c(=O)oc2c1` the Potency was “inactive”.
`COc1cccc(-c2coc3cc4oc(=O)c(CC(=O)O)c(C)c4cc23)c1` was tested, and the Potency was “inactive”.
For `Cc1ccc(CN2CCc3nc(N4CCN(C)CC4)ncc3C2)cc1`, the Potency was “inactive”.
For `CN(C)CCCSc1ccccc1NC(=O)/C=C/c1ccccc1`, the Potency was “inactive”.
`COc1cc(Cl)c(C)cc1Nc1nnc(-n2nc(C)cc2C)c2ccccc12` was tested, and the Potency was “inactive”.
`O=[N+]([O-])c1c(NCCO)cc(Sc2nc3ccccc3s2)c2nonc12` was tested, and the Potency was “inactive”.
With `COc1cc(OC)c(S(=O)(=O)Nc2ccccc2C(=O)O)cc1S(=O)(=O)Nc1ccccc1C(=O)O` the Potency was 5.62 µM (active).
With `CCOC(=O)c1c(C)oc2nc(C)nc(N3CCN(c4ccc(OC)cc4)CC3)c12` the Potency was “inactive”.
With `Oc1ccc(Cl)c2c1CCC2` the Potency was “inactive”.
`CCOC(=O)c1ccc(NC(=O)CCn2cnnn2)cc1` was tested, and the Potency was “inactive”.
For `O=C1C(c2[nH]c3ccccc3c2O)=Nc2ccccc21`, the Potency was “inactive”.
In the case of `CC(=O)c1ccc(S(=O)(=O)NCCC(=O)N2CCN(c3ccccn3)CC2)cc1`, the Potency is reported as “inactive”.
With `CCN(CC)C(=O)CSc1nc2ccsc2c(=O)n1Cc1ccccc1Cl` the Potency was “inactive”.
`CC(=O)NC(=O)c1ccccc1O` was tested, and the Potency was “inactive”.
In the case of `CCOc1cccc(/C=N/N2C(=O)CSC2=S)c1O`, the Potency is reported as 10 µM (active).
For `CCOc1cccc(CC(=O)N2CCc3c([nH]c4ccccc34)C2c2ccc(F)cc2)c1OCC` (stereo not drawn), the Potency was “inactive”.
`NCCCCC(N)C(=O)O` (stereo not drawn) was tested, and the Potency was “inactive”.
In the case of `COCCCn1c(Cc2csc(Nc3cccc(Cl)c3)n2)nnc1SCC(=O)OC1CCCCC1`, the Potency is reported as 12.6 µM (active).
For `COc1cccc(-n2c(SCC(=O)NC3CCCCC3)nc3n[nH]c(C)c3c2=N)c1`, the Potency was 10 µM (active).
For `O=C(CCCCn1c(=O)c2ccccc2n(CC(=O)Nc2cccc(C(F)(F)F)c2)c1=O)NCc1ccc2c(c1)OCO2`, the Potency was “inactive”.
With `O=S(=O)(/C=C/c1ccccc1)N1CCNCC1` the Potency was “inactive”.
With `O=C(Nc1ccccc1Cl)/C(Cl)=C(\Cl)S(=O)c1ccccc1` (stereo not drawn) the Potency was 1.78 µM (active).
For `COc1cc(/C=C2/SC(=S)N(Cc3ccccc3)C2=O)cc(OC)c1O`, the Potency was 20 µM (active).
For `O=C(CC1Oc2ccccc2NC1=O)NCc1ccc(F)cc1` (stereo not drawn), the Potency was “inactive”.
With `Cc1ccc(CN2CCC(CNC(=O)c3cnn(-c4ccccc4Cl)c3C3CCN(C(=O)OC(C)(C)C)CC3)CC2)cc1` the Potency was “inactive”.
`CCC(C)[C@@H](N)C(=O)O` (stereo partly drawn) was tested, and the Potency was “inactive”.
With `Cc1cccc(C)c1N1CCN(S(=O)(=O)N2CCCCC2)CC1` the Potency was “inactive”.
With `Cc1ccc(NC(=O)c2cc(S(=O)(=O)NCCC3=CCCCC3)ccc2F)cc1C` the Potency was “inactive”.
In the case of `C/C=C/C=N/NC(=O)c1ccncc1`, the Potency is reported as “inactive”.
For `COc1ccc(OC)c(-n2c(=S)[nH]c3cc(C(=O)N4CCCCC4)ccc3c2=O)c1`, the Potency was “inactive”.
`CC(C)(O)c1ccccc1CC[C@H](SCC1(CC(=O)O)CC1)c1cccc(/C=C/c2ccc3ccc(Cl)cc3n2)c1` was tested, and the Potency was “inactive”.
With `Cc1ccc(S(=O)(=O)N2CCc3cc(C(=O)Nc4ccc(Cl)cc4C)ccc32)cc1` the Potency was “inactive”.
In the case of `Cc1ccnc(SC2CC(=O)N(c3ccccc3)C2=O)n1` (stereo not drawn), the Potency is reported as “inactive”.
For `CCCN(CCC)S(=O)(=O)c1ccc(C(=O)Nc2sc3c(c2C(=O)OC)CCN(CC)C3)cc1`, the Potency was “inactive”.
With `Cc1ccc(S(=O)(=O)NC(=O)NN2C[C@H]3CCC[C@@H]3C2)cc1` the Potency was “inactive”.
In the case of `CC1(C)NC(=O)N(CC(=O)Nc2ccc(-c3ccccc3)cc2)C1=O`, the Potency is reported as “inactive”.
With `C/C=C1\C2C=C(C)CC1(N)c1ccc(=O)[nH]c1C2` (stereo not drawn) the Potency was “inactive”.
`O=C(Cn1nc(C(=O)O)c2ccccc2c1=O)Nc1ccc(F)cc1` was tested, and the Potency was “inactive”.
For `Cn1c(SCC(=O)N/N=C/c2ccc(O)c(O)c2)nc2ccccc21`, the Potency was 17.8 µM (active).
`CC(=O)Oc1ccccc1C(=O)Nc1ncc([N+](=O)[O-])s1` was tested, and the Potency was “inactive”.
For `CCOc1ccc(NS(=O)(=O)c2ccc(N)cc2)nn1`, the Potency was “inactive”.
For `CCOC(=O)c1ccc(NC(=O)C2CCN(S(=O)(=O)c3ccc4c(c3)CCCC(=O)N4)CC2)cc1`, the Potency was “inactive”.
`COc1ccc(C)cc1N(C)C(=O)c1c(C)oc2ncnc(N3CCOCC3)c12` was tested, and the Potency was “inactive”.
For `CC1(C)OC[C@@H](COC(=O)CCc2ccc(OC[C@@H](O)CNCCNC(=O)N3CCOCC3)cc2)O1`, the Potency was “inactive”.
In the case of `Cc1ccc(S(=O)(=O)n2nc(C)c(S(=O)(=O)N3CCCCCC3)c2C)cc1`, the Potency is reported as “inactive”.
In the case of `CC(=O)CC(c1ccccc1)C1C(=O)Oc2ccccc2C1=O` (stereo not drawn), the Potency is reported as “inactive”.
For `CC1(C)OC2CO[C@]3(COS(N)(=O)=O)OC(C)(C)OC3C2O1` (stereo partly drawn), the Potency was “inactive”.
With `CCOC(=O)c1sc(NC(=O)/C=C/c2ccc(C(C)C)cc2)c(C(=O)OCC)c1C` the Potency was “inactive”.
For `CCNCCC(=O)N1c2ccccc2Sc2ccc(NC(=O)OCC)cc21`, the Potency was 11.2 µM (active).
With `CN1C(=O)C[C@H](c2ccccc2)C1=O` the Potency was “inactive”.
With `COc1cccc(CC(=O)N2CCCC(CCC(=O)N3CCN(c4ccccn4)CC3)C2)c1` (stereo not drawn) the Potency was “inactive”.
